# Inconclusive results are not listed. Calls of active or inactive are those of the source. The calls were made as follows: active = hit-call score of the fitted dose curve at least 0.9, where 1 is the maximum; inconclusive = response in the unintended direction; inactive = score below 0.9.
# Assays:
# PPP2CA (gene 5515) = PPP2CA (gene 5515) (UniProt P67775); experiment: NVS_ENZ_hPPP2CA: NovaScreen (NVS) Enzymatic Assay for human Protein Phosphatase 2 Aatalytic subunit Alpha (PPP2CA) (AID 2283199)
# PPP2CA (gene 5515), sequence (P67775 whole entry, looked up): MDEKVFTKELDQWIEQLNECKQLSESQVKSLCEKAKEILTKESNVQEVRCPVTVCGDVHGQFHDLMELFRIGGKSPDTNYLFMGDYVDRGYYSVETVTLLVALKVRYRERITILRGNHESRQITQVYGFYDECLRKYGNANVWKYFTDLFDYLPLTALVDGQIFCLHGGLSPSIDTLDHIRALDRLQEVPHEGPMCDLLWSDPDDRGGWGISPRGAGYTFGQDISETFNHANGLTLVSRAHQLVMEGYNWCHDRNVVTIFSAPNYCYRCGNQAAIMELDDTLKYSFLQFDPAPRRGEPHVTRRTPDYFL
# Summary of the method: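 Recombinant human PPP2CA with fluorescent substrate; product separated from substrate by electrophoretic mobility shift, read 1.33 h after dosing. Duplicate single-point at 25 uM, then singleton concentration-response up to 50 uM; loss of signal versus DMSO.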
# [1] = target: human Protein Tyrosine Phosphatase Non-receptor Type 1 (PTPN1), PTPN1 (gene 5770) (UniProt P18031); experiment: NVS_ENZ_hPTPN1: NovaScreen (NVS) Enzymatic Assay for human Protein Tyrosine Phosphatase Non-receptor Type 1 (PTPN1) (AID 2283201)
# Summary of the method: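 Cell-free fluorogenic-substrate activity assay on recombinant enzyme, read 1.33 h after dosing by fluorescence and electrophoretic mobility shift; loss of signal vs DMSO baseline. Primary screen in duplicate at 25 uM, hits then run in concentration-response up to 50 uM.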
# [2] = target: Tyrosine-protein phosphatase non-receptor type 11 (Homo sapiens) (UniProt Q06124); experiment: NVS_ENZ_hPTPN11: NovaScreen (NVS) Enzymatic Assay for human Protein Tyrosine Phosphatase Non-receptor Type 11 (PTPN11) (AID 2283202)
# Summary of the method: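 Recombinant human PTPN11 activity on a fluorescent substrate, with substrate/product separated by electrophoretic mobility shift; read 0.5 h after dosing, loss of signal vs DMSO. Duplicate 25 uM screen, then concentration-response up to 50 uM.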
# [3] = target: human Phosphatase and Tensin Homolog (PTEN), PTEN (gene 5728) (UniProt P60484); experiment: NVS_ENZ_hPTEN: NovaScreen (NVS) Enzymatic Assay for human Phosphatase and Tensin Homolog (PTEN) (AID 2283203)
# Summary of the method: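 Cell-free recombinant human PTEN with fluorescent substrate; product separated by electrophoretic mobility shift and read by fluorescence 1 h after dosing. Primary screen in duplicate at 25 uM, actives followed in concentration series versus DMSO.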
# [4] = target: Tyrosine-protein phosphatase non-receptor type 13 (Homo sapiens) (UniProt Q12923); experiment: NVS_ENZ_hPTPN13: NovaScreen (NVS) Enzymatic Assay for human Protein Tyrosine Phosphatase Non-receptor Type 13 (PTPN13) (AID 2283205)
# Tyrosine-protein phosphatase non-receptor type 13 (Homo sapiens), sequence (Q12923 whole entry, looked up): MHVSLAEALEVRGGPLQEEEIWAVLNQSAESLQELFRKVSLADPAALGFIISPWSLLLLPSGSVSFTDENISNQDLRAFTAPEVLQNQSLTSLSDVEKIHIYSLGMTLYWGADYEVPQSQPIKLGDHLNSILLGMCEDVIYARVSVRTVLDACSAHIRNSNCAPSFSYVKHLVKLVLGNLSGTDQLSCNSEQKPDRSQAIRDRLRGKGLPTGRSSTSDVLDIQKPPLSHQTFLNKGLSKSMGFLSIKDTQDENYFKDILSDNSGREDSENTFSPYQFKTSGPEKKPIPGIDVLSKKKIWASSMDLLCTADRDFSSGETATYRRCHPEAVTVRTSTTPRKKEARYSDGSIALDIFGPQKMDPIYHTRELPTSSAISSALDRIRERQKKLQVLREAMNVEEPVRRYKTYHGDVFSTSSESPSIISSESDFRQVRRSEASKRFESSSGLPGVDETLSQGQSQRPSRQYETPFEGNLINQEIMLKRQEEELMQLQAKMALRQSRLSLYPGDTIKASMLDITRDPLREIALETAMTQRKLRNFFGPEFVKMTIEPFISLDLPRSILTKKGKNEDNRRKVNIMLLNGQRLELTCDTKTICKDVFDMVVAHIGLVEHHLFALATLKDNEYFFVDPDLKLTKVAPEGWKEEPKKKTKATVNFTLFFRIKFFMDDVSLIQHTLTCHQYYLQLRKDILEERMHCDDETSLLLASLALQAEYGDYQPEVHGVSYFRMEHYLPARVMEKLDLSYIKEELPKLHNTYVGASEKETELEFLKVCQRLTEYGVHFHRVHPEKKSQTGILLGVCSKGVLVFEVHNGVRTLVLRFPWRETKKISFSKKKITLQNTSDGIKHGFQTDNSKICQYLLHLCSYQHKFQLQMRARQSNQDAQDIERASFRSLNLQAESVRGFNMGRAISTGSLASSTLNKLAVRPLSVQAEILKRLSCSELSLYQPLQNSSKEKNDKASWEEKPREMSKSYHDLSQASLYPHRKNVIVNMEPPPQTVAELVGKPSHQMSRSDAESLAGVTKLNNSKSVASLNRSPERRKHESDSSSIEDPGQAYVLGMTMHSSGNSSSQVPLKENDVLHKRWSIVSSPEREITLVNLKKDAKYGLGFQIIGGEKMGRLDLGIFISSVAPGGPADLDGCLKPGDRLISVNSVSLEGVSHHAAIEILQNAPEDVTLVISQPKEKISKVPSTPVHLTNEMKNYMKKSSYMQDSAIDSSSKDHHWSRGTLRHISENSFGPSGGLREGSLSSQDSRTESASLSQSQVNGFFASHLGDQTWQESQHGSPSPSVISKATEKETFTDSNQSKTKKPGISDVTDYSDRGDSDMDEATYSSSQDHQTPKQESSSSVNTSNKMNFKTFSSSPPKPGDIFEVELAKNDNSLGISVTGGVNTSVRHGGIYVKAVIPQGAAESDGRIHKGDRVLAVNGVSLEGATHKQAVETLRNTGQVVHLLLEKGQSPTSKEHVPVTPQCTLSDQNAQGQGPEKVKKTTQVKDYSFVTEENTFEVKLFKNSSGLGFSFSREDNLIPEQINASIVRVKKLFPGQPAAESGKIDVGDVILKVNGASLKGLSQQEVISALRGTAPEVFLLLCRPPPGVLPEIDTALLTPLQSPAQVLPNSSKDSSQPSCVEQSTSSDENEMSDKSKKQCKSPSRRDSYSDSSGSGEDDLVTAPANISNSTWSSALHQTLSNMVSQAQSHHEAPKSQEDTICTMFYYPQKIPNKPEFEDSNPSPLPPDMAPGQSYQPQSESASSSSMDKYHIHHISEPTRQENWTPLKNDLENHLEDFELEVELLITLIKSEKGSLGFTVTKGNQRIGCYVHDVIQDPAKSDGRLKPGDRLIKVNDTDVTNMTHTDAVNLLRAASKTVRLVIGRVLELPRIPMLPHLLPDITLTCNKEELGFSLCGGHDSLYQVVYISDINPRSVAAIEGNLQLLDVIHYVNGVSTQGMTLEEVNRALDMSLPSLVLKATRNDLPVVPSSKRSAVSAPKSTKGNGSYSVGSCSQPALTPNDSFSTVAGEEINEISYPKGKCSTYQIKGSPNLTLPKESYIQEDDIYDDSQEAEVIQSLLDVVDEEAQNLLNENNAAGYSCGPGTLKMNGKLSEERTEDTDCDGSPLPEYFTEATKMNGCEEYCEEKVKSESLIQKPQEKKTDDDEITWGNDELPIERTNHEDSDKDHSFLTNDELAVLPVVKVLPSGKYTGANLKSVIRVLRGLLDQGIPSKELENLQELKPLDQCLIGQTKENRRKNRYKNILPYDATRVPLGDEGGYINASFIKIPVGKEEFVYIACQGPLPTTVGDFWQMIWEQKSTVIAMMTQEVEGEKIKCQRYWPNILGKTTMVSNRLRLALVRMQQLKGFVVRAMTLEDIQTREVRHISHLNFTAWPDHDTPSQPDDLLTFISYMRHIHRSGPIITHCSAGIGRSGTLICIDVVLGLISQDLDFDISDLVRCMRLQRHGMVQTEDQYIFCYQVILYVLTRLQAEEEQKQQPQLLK
# Summary of the method: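 Cell-free assay of recombinant human PTPN13 with a fluorescent substrate, product separated by electrophoretic mobility shift and read 0.5 h after dosing. Primary screen at 25 uM in duplicate, then concentration-response up to 50 uM. Loss of signal fitted against DMSO.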
# [5] = target: human Protein Tyrosine Phosphatase Non-receptor Type 2 (PTPN2), PTPN2 (gene 5771) (UniProt P17706); experiment: NVS_ENZ_hPTPN2: NovaScreen (NVS) Enzymatic Assay for human Protein Tyrosine Phosphatase Non-receptor Type 2 (PTPN2) (AID 2283207)
# Summary of the method: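 Cell-free recombinant enzyme with fluorescent substrate, product separated by electrophoretic mobility shift; read 1 h after dosing. Primary screen single concentration (25 uM) in duplicate; actives followed in concentration series; loss of signal versus DMSO.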
# [6] = target: human Protein Tyrosine Phosphatase Non-receptor Type 4 (PTPN4), PTPN4 (gene 5775) (UniProt P29074); experiment: NVS_ENZ_hPTPN4: NovaScreen (NVS) Enzymatic Assay for human Protein Tyrosine Phosphatase Non-receptor Type 4 (PTPN4) (AID 2283208)
# Summary of the method: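 Cell-free assay of PTPN4 expressed in Sf9 cells, using a fluorescent substrate with product separated by mobility shift; read 1.33 h after dosing. Single-point screen at 25 uM, then concentration-response up to 50 uM. Loss of signal relative to DMSO.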
# [7] = target: human Protein Tyrosine Phosphatase Non-receptor Type 9 (PTPN9), PTPN9 (gene 5780) (UniProt P43378); experiment: NVS_ENZ_hPTPN9: NovaScreen (NVS) Enzymatic Assay for human Protein Tyrosine Phosphatase Non-receptor Type 9 (PTPN9) (AID 2283209)
# Summary of the method: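 Sf9-expressed enzyme in a cell-free assay, fluorescence read 1.33 h after dosing with mobility-shift separation of substrate and product. Tested at 25 uM in duplicate, then up to 50 uM; signal loss versus DMSO.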
# [8] = target: human Protein Tyrosine Phosphatase Receptor Type M (PTPRM), PTPRM (gene 5797) (UniProt P28827); experiment: NVS_ENZ_hPTPRM: NovaScreen (NVS) Enzymatic Assay for human Protein Tyrosine Phosphatase Receptor Type M (PTPRM) (AID 2283215)
# Summary of the method: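 Cell-free recombinant PTPRM with fluorogenic substrate; product separated from substrate by electrophoretic mobility shift and read by fluorescence, 1.33 h after dosing. Primary screen single concentration (25 uM) in duplicate; actives retested in concentration series; loss of signal versus DMSO.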
# [9] = target: human Sirtuin 1 (SIRT1), SIRT1 (gene 23411) (UniProt Q96EB6); experiment: NVS_ENZ_hSIRT1: NovaScreen (NVS) Enzymatic Assay for human Sirtuin 1 (SIRT1) (AID 2283219)
# human Sirtuin 1 (SIRT1), SIRT1 (gene 23411), sequence (Q96EB6 whole entry, looked up): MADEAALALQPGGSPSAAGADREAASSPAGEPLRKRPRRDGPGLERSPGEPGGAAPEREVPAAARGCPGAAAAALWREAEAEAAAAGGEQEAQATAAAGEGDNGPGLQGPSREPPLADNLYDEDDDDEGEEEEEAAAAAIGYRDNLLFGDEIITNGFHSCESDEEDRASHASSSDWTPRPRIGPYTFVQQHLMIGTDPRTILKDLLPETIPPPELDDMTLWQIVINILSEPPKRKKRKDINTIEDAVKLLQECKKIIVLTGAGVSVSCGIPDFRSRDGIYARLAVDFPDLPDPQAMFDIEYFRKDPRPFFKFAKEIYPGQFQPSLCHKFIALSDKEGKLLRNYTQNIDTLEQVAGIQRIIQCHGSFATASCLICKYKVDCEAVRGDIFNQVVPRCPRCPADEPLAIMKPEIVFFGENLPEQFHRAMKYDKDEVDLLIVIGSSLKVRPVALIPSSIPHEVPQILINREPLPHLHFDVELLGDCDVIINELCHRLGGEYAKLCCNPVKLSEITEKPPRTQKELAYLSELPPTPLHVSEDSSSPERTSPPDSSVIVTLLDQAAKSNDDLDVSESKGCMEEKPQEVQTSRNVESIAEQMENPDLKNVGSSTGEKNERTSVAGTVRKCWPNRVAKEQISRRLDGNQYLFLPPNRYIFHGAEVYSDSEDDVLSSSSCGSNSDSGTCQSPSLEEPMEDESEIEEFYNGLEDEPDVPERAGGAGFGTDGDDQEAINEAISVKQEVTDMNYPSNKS
# Summary of the method: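 Cell-free recombinant SIRT1 with a fluorescent substrate; substrate and product separated by electrophoretic mobility shift and read by fluorescence intensity, 1 h after dosing. Primary screen at 25 uM in duplicate; hits re-run in concentration-response up to 50 uM, relative to DMSO.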
# [10] = target: human Protein Phosphatase, Mg2+/Mn2+ Dependent 1A (PPM1A), PPM1A (gene 5494) (UniProt P35813); experiment: NVS_ENZ_hPPM1A: NovaScreen (NVS) Enzymatic Assay for human Protein Phosphatase, Mg2+/Mn2+ Dependent 1A (PPM1A) (AID 2283198)
# Summary of the method: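 Cell-free recombinant PPM1A phosphatase assay with fluorescent substrate, read 1 h after dosing by electrophoretic mobility shift. Chemicals screened in duplicate at 25 uM, then in concentration-response up to 50 uM; loss of activity versus DMSO.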
# [11] = target: Serine/threonine-protein phosphatase PP1-alpha catalytic subunit (Homo sapiens) (UniProt P62136); experiment: NVS_ENZ_hPPP1CA: NovaScreen (NVS) Enzymatic Assay for human Protein Phosphatase 1 Aatalytic subunit Alpha (PPP1CA) (AID 2283200)
# Summary of the method: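 Recombinant enzyme activity read by fluorescence with electrophoretic mobility shift separating substrate from product, 1.33 h after dosing; loss of signal vs DMSO baseline. Primary screen in duplicate at 25 uM; actives retested in concentration-response up to 50 uM.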
# [12] = target: human Sirtuin 2 (SIRT2), SIRT2 (gene 22933) (UniProt Q8IXJ6); experiment: NVS_ENZ_hSIRT2: NovaScreen (NVS) Enzymatic Assay for human Sirtuin 2 (SIRT2) (AID 2283217)
# Summary of the method: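 Cell-free recombinant human SIRT2, fluorescent substrate with product separated by electrophoretic mobility shift, 1 hr. Screened in duplicate at 25 uM; hits rerun singly in concentration-response up to 50 uM, relative to DMSO.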
# [13] = target: human Protein Tyrosine Phosphatase Non-receptor Type 6 (PTPN6), PTPN6 (gene 5777) (UniProt P29350); experiment: NVS_ENZ_hPTPN6: NovaScreen (NVS) Enzymatic Assay for human Protein Tyrosine Phosphatase Non-receptor Type 6 (PTPN6) (AID 2283210)
# human Protein Tyrosine Phosphatase Non-receptor Type 6 (PTPN6), PTPN6 (gene 5777), sequence (P29350 whole entry, looked up): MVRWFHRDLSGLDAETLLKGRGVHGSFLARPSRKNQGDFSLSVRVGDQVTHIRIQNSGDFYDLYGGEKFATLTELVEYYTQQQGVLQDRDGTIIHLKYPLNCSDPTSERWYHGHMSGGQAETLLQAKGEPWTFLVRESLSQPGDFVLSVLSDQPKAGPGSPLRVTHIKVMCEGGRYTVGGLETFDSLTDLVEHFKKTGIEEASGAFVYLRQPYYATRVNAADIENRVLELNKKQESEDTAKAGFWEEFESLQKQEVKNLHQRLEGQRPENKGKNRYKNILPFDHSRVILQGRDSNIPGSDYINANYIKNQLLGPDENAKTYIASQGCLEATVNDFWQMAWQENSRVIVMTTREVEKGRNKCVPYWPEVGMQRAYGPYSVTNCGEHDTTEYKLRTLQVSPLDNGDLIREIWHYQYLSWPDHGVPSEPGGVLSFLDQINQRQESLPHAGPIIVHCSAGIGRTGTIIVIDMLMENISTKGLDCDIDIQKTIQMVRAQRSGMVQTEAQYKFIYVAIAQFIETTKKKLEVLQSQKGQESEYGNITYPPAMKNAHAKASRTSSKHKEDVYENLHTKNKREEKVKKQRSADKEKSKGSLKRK
# Summary of the method: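 Cell-free assay with recombinant PTPN6 expressed in SF9 cells, fluorescent substrate, product separated from substrate by electrophoretic mobility shift; read 1.33 hours after dosing. Primary screen in duplicate at 25 uM, actives retested in concentration series; DMSO baseline.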
# [14] = target: Tyrosine-protein phosphatase non-receptor type 12 (Homo sapiens) (UniProt Q05209); experiment: NVS_ENZ_hPTPN12: NovaScreen (NVS) Enzymatic Assay for human Protein Tyrosine Phosphatase Non-receptor Type 12 (PTPN12) (AID 2283204)
# Tyrosine-protein phosphatase non-receptor type 12 (Homo sapiens), sequence (Q05209 whole entry, looked up): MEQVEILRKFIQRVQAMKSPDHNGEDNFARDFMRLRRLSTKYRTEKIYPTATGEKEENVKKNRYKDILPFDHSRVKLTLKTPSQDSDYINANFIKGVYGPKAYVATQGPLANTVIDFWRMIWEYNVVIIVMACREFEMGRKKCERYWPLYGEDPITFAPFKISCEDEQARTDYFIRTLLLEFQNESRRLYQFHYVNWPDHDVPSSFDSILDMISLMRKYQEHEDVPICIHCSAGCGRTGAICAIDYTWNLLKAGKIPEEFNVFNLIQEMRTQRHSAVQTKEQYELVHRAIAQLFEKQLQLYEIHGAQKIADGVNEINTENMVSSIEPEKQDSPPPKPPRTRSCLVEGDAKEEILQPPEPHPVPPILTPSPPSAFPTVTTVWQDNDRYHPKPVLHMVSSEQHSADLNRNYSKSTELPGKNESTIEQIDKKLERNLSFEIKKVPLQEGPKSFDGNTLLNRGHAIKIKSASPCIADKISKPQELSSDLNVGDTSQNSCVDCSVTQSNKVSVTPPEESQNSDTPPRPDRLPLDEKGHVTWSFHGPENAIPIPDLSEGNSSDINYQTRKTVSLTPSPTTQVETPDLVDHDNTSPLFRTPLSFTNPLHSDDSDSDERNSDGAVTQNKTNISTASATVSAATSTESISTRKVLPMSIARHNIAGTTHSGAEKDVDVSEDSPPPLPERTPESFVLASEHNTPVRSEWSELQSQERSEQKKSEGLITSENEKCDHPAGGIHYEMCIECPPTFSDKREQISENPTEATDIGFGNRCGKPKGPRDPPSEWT
# Summary of the method: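 Single-concentration duplicates (25 uM) preceded singleton concentration-response up to 50 uM for chemicals passing threshold. Cell-free recombinant PTPN12 activity was read 1.33 h after dosing via fluorescence after mobility-shift separation; loss of signal versus DMSO.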
# [15] = target: human Protein Tyrosine Phosphatase Receptor Type F (PTPRF), PTPRF (gene 5792) (UniProt P10586); experiment: NVS_ENZ_hPTPRF: NovaScreen (NVS) Enzymatic Assay for human Protein Tyrosine Phosphatase Receptor Type F (PTPRF) (AID 2283213)
# Summary of the method: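 Cell-free fluorescence enzyme assay with recombinant protein and substrate; product separated by electrophoretic mobility shift. Read 1 h after dosing, single 25 uM duplicate screen, then concentration-response up to 50 uM; loss of signal vs DMSO.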
# [16] = target: human Rho Associated Coiled-coil Containing Protein Kinase 1 (ROCK1), ROCK1 (gene 6093) (UniProt Q13464); experiment: NVS_ENZ_hROCK1: NovaScreen (NVS) Enzymatic Assay for human Rho Associated Coiled-coil Containing Protein Kinase 1 (ROCK1) (AID 2283214)
# Summary of the method: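 Cell-free recombinant human ROCK1 activity assay; fluorescent substrate and product separated by electrophoretic mobility shift, read 1 h after dosing. Screened in duplicate at 25 uM; loss of signal versus DMSO baseline scored as inhibition.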
# [17] = target: human Raf-1 Proto-Oncogene, serine/threonine Kinase (RAF1), RAF1 (gene 5894) (UniProt P04049); experiment: NVS_ENZ_hRAF1: NovaScreen (NVS) Enzymatic Assay for human Raf-1 Proto-Oncogene, serine/threonine Kinase (RAF1) (AID 2283216)
# Summary of the method: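 Cell-free recombinant kinase with specific fluorescent substrate, product separated by electrophoretic mobility shift; read 1 h after dosing. Primary screen at 25 uM in duplicate; hits then run in concentration-response up to 50 uM, fitted as loss of signal versus DMSO.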
smiles,measurement,setting,value
CCNS(=O)(=O)C(F)(F)C(F)(F)C(F)(F)C(F)(F)C(F)(F)C(F)(F)C(F)(F)C(F)(F)F,outcome,PPP2CA (gene 5515),inactive
same,outcome,[1],inactive
same,outcome,[2],inactive
same,outcome,[3],inactive
same,outcome,[4],inactive
same,outcome,[5],inactive
same,outcome,[6],inactive
same,outcome,[7],inactive
same,outcome,[8],inactive
same,outcome,[9],inactive
Cc1ccc(N=C=O)cc1N=C=O,outcome,[10],inactive
same,outcome,[11],inactive
same,AC50,[12],25 µM (active)
CC(C)(OOC(C)(C)c1ccccc1)c1ccccc1,outcome,PPP2CA (gene 5515),inactive
same,outcome,[13],inactive
O=Cc1ccco1,AC50,[4],0.13 µM (active)
Oc1ccc2ccc3cccc4ccc1c2c34,AC50,[14],1.22 µM (active)
same,AC50,[7],1.44 µM (active)
same,AC50,[15],16.5 µM (active)
O=P(OCCCl)(OCCCl)OCCCl,outcome,[13],inactive
CO[C@@H]1[C@H](OC(=O)NC(=O)CCl)CC[C@]2(CO2)[C@H]1[C@@]1(C)O[C@@H]1CC=C(C)C,outcome,[14],inactive
O=C1CCCO1,outcome,[4],inactive
same,outcome,[13],inactive
OCCCBr,AC50,[14],25 µM (active)
same,outcome,[13],inactive
same,AC50,[8],13 µM (active)
CCC12COCN1COC2,outcome,[10],inactive
same,outcome,PPP2CA (gene 5515),inactive
same,outcome,[16],inactive
C[C@]12C=CC3=C4CCC(=O)C=C4CC[C@H]3[C@@H]1CC[C@@H]2O,outcome,[17],inactive
N#CC(Br)Br,outcome,[17],inactive
Cc1ccc(N)c(N)c1,outcome,[9],inactive
CCC[CH2][Sn]([Cl])([CH2]CCC)[CH2]CCC,AC50,[9],7.38 µM (active)
